Experimental data from ChEMBL document CHEMBL3988442, “University of Dundee, Small-Polar-MMV Screening Library” (2021).
“And” between values parts separate entries of the source, which are not always exact repeats. Equal entries are not always repeated. Hit rate of the full screen: of about 38,000 compounds, about 1,200 (3.2%) showed an effect of 50% or more. The median lay at about -58%. This excerpt belongs to a sample that is enriched for strong results.

Test system: Plasmodium falciparum
Experiment: Calibr Malaria Delayed Death Assay SOP
Type: functional, organism-based
Set-up: scale not given: in the data most compounds retested in dose-response had high values
Conditions: concentration 4.99e-06 (unit not given; other assays of the set use mol/L)

Compound	Percent Effect [%]	Percent Effect (4.99 µM)
COC(=O)c1ccc2c(-c3ccnc(N[C@@H](C)CO)n3)c[nH]c2c1	-32.75	–
Cn1cc(C2CC(=O)NC23CCN(C(=O)NC2CC2)CC3)cn1 (stereo not drawn)	-54.83	–
Cc1cc(N2CCC(NCCOc3ccccc3)CC2)nc(C)n1	74.5	–
Cc1nc(N2CCCC2)ccc1NCc1ccccn1	-6.068	–
COc1ccc(F)c(CN2CCCC(O)(CNCc3ccon3)C2=O)c1 (stereo not drawn)	-23.9	–
Fc1cccc(Cl)c1CNCCCOc1ccccn1	9.624	–
CC1(C)CCN1C(=O)c1cc(F)cc2[nH]cnc12	-143.1	–
Cc1ccc(Sc2ccc(CN3CCC4(CCCNC4=O)C3)o2)cc1 (stereo not drawn)	71.68	–
CN(C)C1(CNc2ncc(Br)cn2)CCOCC1	27.48	–
CC(=O)N1CCC2(CC1)CN(C(=O)c1cccnc1)c1ccc(F)cc12.O=C(O)C(F)(F)F	-38.16	–
CC(C)OCc1nn(C)c2c1CCN(CC1CC1)C2.O=C(O)C(F)(F)F	-24.03	–
COCCNC(=O)[C@@H]1CN(Cc2sccc2C)C[C@H]2OCC[C@H]21.O=C(O)C(F)(F)F	-28.67	–
CN(C)c1nc(N)nc(CN2CCC(c3nc4ccccc4o3)CC2)n1	8.177	–
Cc1nc(CN2CC[C@@H](OCC3CC3)[C@@H]2Cc2cccnc2)cs1.O=C(O)C(F)(F)F.O=C(O)C(F)(F)F	6.851	–
CNC(=O)[C@H]1C[C@@H]2CN(C(=O)c3cccnc3)C[C@@H]2N1S(C)(=O)=O.O=C(O)C(F)(F)F	-51.87	–
Cn1ccnc1CNC1CCCOc2c1ccc1ccccc21 (stereo not drawn)	76.31	–
CCOc1ccc(Br)cc1S(=O)(=O)N(CC)Cc1ccc(N(C)C)cc1	-41.17	–
COc1ccc(C(=O)NCCN2CCC(c3cccs3)CC2)cc1OC	29.34	–
COCCn1cnnc1CCNc1cc(C)nc2ccnn12	-117.5	–
COc1cc(OC)cc(-c2noc(C(N)CCSC)n2)c1 (stereo not drawn)	-32.31	–
Cc1oc(-c2nc(C#N)c(N(C)C)o2)cc1S(=O)(=O)N1CCCCCC1	-117.8	–
CCCOc1ccccc1CN[C@@H]1CCC[C@H]1Cc1cc(C)no1.O=C(O)CC(O)(CC(=O)O)C(=O)O	84.13	–

Compound	Percent Effect [%]	Percent Effect (4.99 µM)
O=S(=O)(Nc1cnn(C2CCOCC2)c1)c1ccc(Br)cc1	-25.25	–
COCCN(CC1CCCN(C2Cc3ccccc3C2)C1)C(=O)COC (stereo not drawn)	37.76	–
Cc1nc(C(=O)N2CCN(S(C)(=O)=O)CC2)c(-c2ccccc2)s1	-18.55	–
CN1CCO[C@@H]2CN(S(=O)(=O)c3ccccc3)CC[C@@H]2C1.O=C(O)C(F)(F)F	31.75	–
O=C(NCCn1cccc1)c1c(O)cc(F)cc1F	-181.2	–
Cn1cc(I)c(C(=O)NC2CCCCC2)n1	-69.52	–
O=c1ccc(-c2cccs2)nn1CN1CCc2ccccc2C1	-135	–
CN1C(=O)C2(CCCN(C(=O)c3ccc(=O)n(C)n3)C2)c2ccccc21 (stereo not drawn)	-36.85	–
Cc1csc(NC(=O)C2CCN(Cc3cccc4c3OCCO4)CC2)n1	-33.92	–
NC(=O)CCC1CCCN(c2ccc3ccc(F)cc3n2)C1 (stereo not drawn)	-163.3	–
O=C(Nc1ccc(=O)n(Cc2ccccc2Cl)c1)C1CC1	-14.36	–
CCC(=O)NCC(=O)NCC(C)(C)c1cccc(Br)c1	86.82	–
CSc1ccc(CNC2CCN(CCc3ccncc3)CC2)cc1	92.6	–
COCCN1CCC(CNC(=O)c2cc(Cl)c[nH]2)CC1	-1.799	–
CC(C)(C(=O)NCCCC(N)=O)c1cccc(Br)c1	-41.82	–
CC[C@H](C)[C@H](N)C(=O)Nc1nc(-c2cnc(N3CCOCC3)nc2)cs1	-43.38	–
CN1CC[C@H]2[C@H](C[C@@H](CN3CCCC3)N2c2nccs2)C1.O=C(O)C(F)(F)F.O=C(O)C(F)(F)F.O=C(O)C(F)(F)F	72.73	–
NC(=O)CCC1CCCN(c2ccnc3cc(F)ccc23)C1 (stereo not drawn)	82.57	–
CCn1c(CN(C)Cc2csc(C)n2)nc2cc(F)ccc21	60.85	–
OCCNc1nc(NCc2cccnc2)nc2nccnc12	-78.22	–
CS(=O)(=O)N1CCc2c(cccc2NC(=O)NC2CCCC2)C1	-76.44	–
COc1cccc(C(=O)N2CCN(CC(O)c3ccccc3)CC2)c1 (stereo not drawn)	-38.78	–

Compound	Percent Effect [%]	Percent Effect (4.99 µM)
O=C1CCc2cc(-c3csc(CCN4CCOC4=O)n3)c(F)cc2N1	10.62	–
CC1CCCN(C(=O)Nc2ccc(F)c(C(N)=O)c2)C1 (stereo not drawn)	-56.74	–
CN(Cc1cccs1)Cc1nnsc1Cl	-133.9	–
CC1N(c2cnn(C)c2)C(=O)COC12CCN(Cc1ccoc1)CC2 (stereo not drawn)	-59.84	–
COc1ccc(N2CCC(N3CCOC(C(F)(F)F)C3)CC2)cc1 (stereo not drawn)	-105.9	–
CN(C(=O)Nc1cccnc1)C1CCN(c2ccc(Cl)cc2)CC1	4.443	–
N#CCCN(Cc1ccco1)C(=O)CN1CCCC1c1cccs1 (stereo not drawn)	2.269	–
CC(Nc1cccc(F)c1C#N)c1cccc(S(N)(=O)=O)c1 (stereo not drawn)	-56.47	–
Cc1n[nH]c(C)c1NC(=O)Nc1cccnc1N1CCCC1	-5.845	–
Cc1ccc(CN2CCc3ncnc(-c4ccoc4)c3CC2)o1.O=C(O)C(F)(F)F	-147	–
O=C(NCCc1cccc(Cl)c1)C1CCOCC1	-133.6	–
O=C(NCc1ccco1)[C@@H]1CCO[C@@H]2CCN(c3ncccn3)C[C@H]21.O=C(O)C(F)(F)F	-31.43	–
Cc1cccnc1[C@H](C)Nc1nc(-c2cccnc2)nc2c1CNC2	77.9	–
CC1CCN(CCNC(=O)c2sccc2C2CC2)CC1	-42.92	–
Cc1cnn(C2CN(CC(O)c3ccccc3)C2)c1 (stereo not drawn)	40.53	–
Cc1ccc2c(n1)N(CCN(C)C)CCN(Cc1c(C)noc1C)C2.O=C(O)C(F)(F)F.O=C(O)C(F)(F)F.O=C(O)C(F)(F)F	61.92	–
COCC1CC2(CCN(CC3CC3)CC2)CN1Cc1csc(C)n1.O=C(O)C(F)(F)F.O=C(O)C(F)(F)F (stereo not drawn)	52	–
CC(C(=O)NN1CCOCC1)n1nc(C(F)(F)F)c(Cl)c1C1CC1 (stereo not drawn)	-94.38	–
CO[C@@H]1CCN(Cc2cccs2)[C@@H]2CN(Cc3ccncc3)C[C@@H]21.O=C(O)C(F)(F)F.O=C(O)C(F)(F)F.O=C(O)C(F)(F)F	52.08	–
CCc1ccccc1OCCN1CC[C@@]2(O)CCNC[C@H]2C1	-93.81	–
Cc1ccc(C(=O)NCc2cc(F)ccc2N2CCCN(C)CC2)o1	33.96	–
CN(C)CC1(O)CCN(S(=O)(=O)c2cccc(F)c2)C1 (stereo not drawn)	65.12	–

Compound	Percent Effect [%]	Percent Effect (4.99 µM)
O=C(NCc1ncc[nH]1)c1c(F)cccc1I	-135.9	–
COc1c(CNC2CCOc3ccccc32)c(C(C)C)nn1C (stereo not drawn)	-23.6	–
Cc1cccc2nc(CNCc3cccc4c3OCCCO4)cn12	46.47	–
CCc1cnc(C)nc1NCCN1CCC(O)CC1	-33.54	–
Cc1cccc(C2(NCCCS(C)(=O)=O)CCCC2)c1	88.41	–
CNC(=O)N1CCCCC1c1nnc2n1CCCC2 (stereo not drawn)	-92.12	–
CCN1CCN(c2ccc(F)cc2C(C)NCc2ccnn2C)CC1 (stereo not drawn)	75.25	–
COc1ccc(CN2C[C@@H](O)[C@](O)(CNC(=O)c3ccccn3)C2)cc1	-63.46	–
CN1CCC(N(Cc2ccco2)S(=O)(=O)c2ccc(Cl)cc2)CC1	54.64	–
CC1c2ncc(COCC3CC3)n2CCN1C(=O)c1ccnnc1 (stereo not drawn)	2.24	–
O=C(CCNS(=O)(=O)c1ccccc1F)NCc1ccoc1	-33.2	–
Cc1nc(CN2CCN(CCCc3ccccc3)CC2)no1	-34.84	–
COc1cncc(-n2nc(C)c(CC(C)=O)c2C)c1	-95.89	–
COc1ccc(OC)c(Nc2nc3c(C)nn(C)c3c(=O)n2C)c1	-88.36	–
O=C(NC1CCCC1)C1Cc2nc(-c3ccsc3)sc2N1CC1CC1 (stereo not drawn)	-48.35	–
CC1CN(CC2CCCC2)CCN1c1ccc2nncn2n1 (stereo not drawn)	68.96	–
COCCN1C[C@H]2[C@@H](C1)N(Cc1cnn(C)c1)CC[C@H]2OC.O=C(O)C(F)(F)F.O=C(O)C(F)(F)F	-59.33	–
Cc1nn(Cn2ccc(C(=O)N3CCCC(C)C3)n2)c(C)c1Cl (stereo not drawn)	-15.8	–
O=C1CCC2(CCN(CC[C@H](O)c3ccccc3)CC2)CN1CCO	-15.36	–
COc1ccc(F)c(F)c1CN1CC(=O)N(c2ccccc2C)CC1C (stereo not drawn)	28.54	–
CCCn1cc(-c2cc(C(=O)N(C)C)c3ccc(C)cc3n2)cn1	–	-45.66% and -43.3%
CN(Cc1cccnc1)[C@@H]1CN(c2ccccn2)[C@@H]2CCCO[C@H]12	-39.6	–

Compound	Percent Effect [%]	Percent Effect (4.99 µM)
CN1CCO[C@@H]2CN(S(=O)(=O)c3cccnc3)C[C@@H]2C1.O=C(O)C(F)(F)F.O=C(O)C(F)(F)F	-85.76	–
Cn1cc(NS(=O)(=O)CC2CCCCO2)cn1 (stereo not drawn)	-113.3	–
C=Cn1ncc(CN2C[C@@H]3C[C@@H](O)CN3C[C@H]2Cc2ccccc2)c1C	32.93	–
Cc1nc2ccccc2n1Cc1cc(C(=O)N(C)C2CCOC2)n[nH]1 (stereo not drawn)	-89.66	–
CN(C)CC1(O)CCCN(Cc2ccccc2OCC(=O)N(C)C)C1 (stereo not drawn)	-89.01	–
CCN1CCC(CNS(=O)(=O)N2CCc3ccccc3C2)C1 (stereo not drawn)	54.33	–
O=S1(=O)CCC(CNS(=O)(=O)N2CCc3ccccc3C2)C1 (stereo not drawn)	-112.5	–
CCCc1ccc(C(=O)N2CCc3c(nc(C)nc3N(C)C)C2)cc1	-63.88	–
N#Cc1ccc(NCC(O)c2ccco2)c(C(F)(F)F)c1 (stereo not drawn)	-33.98	–
CN(C)[C@@H]1CCN(c2ncccn2)[C@H]1Cc1ccncc1.O=C(O)C(F)(F)F.O=C(O)C(F)(F)F	-10.95	–
CCN1CCN(C2CCN(CCOc3ccc(F)cc3)CC2)C1=O	-7.395	–
O=C(O)C(F)(F)F.O=C(O)C(F)(F)F.c1cncc(C2COC3(CCN(Cc4ccsc4)CC3)C2)c1 (stereo not drawn)	12.38	–
CN1CCCc2c1nc1c(c2N)CCC1	-51.79	–
CCCN(CCC)C(=O)CN(C)Cc1cnc(C)s1	-123.6	–
CN1CCCc2c1nc1c(c2N)CCCC1.O=C(O)C(=O)O	75.22	–
Cc1ccc(SC2CCCC2)c(C(=O)NCc2n[nH]c(=O)[nH]2)c1	-25.99	–
Cc1c(Cl)cccc1S(=O)(=O)NCC(O)c1cccn1C (stereo not drawn)	-3.502	–
Cn1ncc(N2CCOC(CCNC(=O)CO)C2)cc1=O (stereo not drawn)	-51.52	–
Cn1cc(-c2nc(CN3CCN(CCO)CC3)cs2)cn1	-64.62	–
CC(=O)N1CC[C@H]2[C@H](C[C@@H](CN3CCCC3)N2c2nccs2)C1.O=C(O)C(F)(F)F.O=C(O)C(F)(F)F	-53.97	–
